Test results reported in article PMC7862700, “An all-to-all approach to the identification of sequence-specific readers for epigenetic DNA modifications on cytosine”.

Columns and labels:
Test in all cases: DAPPL (digital affinity profiling via proximity ligation, sequencing); 10 mM Tris-HCl pH 7.5, 50 mM NaCl, 1 mM DTT, 4% glycerol, room temperature, 30 min; GST-TFs on glutathione beads, 16-mer random dsDNA library, 0.1% formaldehyde crosslink after washing; high values mean tight binding
FEV = molecular target: T1, FEV (Homo sapiens, UniProt Q99581 1-238); conditions: protein: recombinant; tags: N-terminal GST; dsDNA, one strand shown
T1 sequence: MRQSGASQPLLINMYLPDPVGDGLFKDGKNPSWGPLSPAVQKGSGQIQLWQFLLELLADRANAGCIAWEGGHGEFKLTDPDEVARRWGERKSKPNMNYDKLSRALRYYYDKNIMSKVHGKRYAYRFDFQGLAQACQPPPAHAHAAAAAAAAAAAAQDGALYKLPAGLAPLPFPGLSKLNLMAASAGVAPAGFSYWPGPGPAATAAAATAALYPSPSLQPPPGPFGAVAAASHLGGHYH
Procedure, shortened: (§1)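 Binding signal is each hexamer's read frequency for a factor divided by its frequency in the tag-only sample. The factors were GST-fused human transcription factors from yeast, captured on glutathione beads, DNA-barcoded and pooled with that sample. Pools were incubated with 200 nmole of a random double-stranded 16-mer DNA library in Tris/NaCl/DTT/glycerol buffer at room temperature for 30 min, then washed, crosslinked with 0.1% formaldehyde, proximity-ligated with BsaI/T4 ligase (1 h, 37 °C), PCR-amplified and sequenced on an Illumina NextSeq500.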

ETV5 = ETV5 (Homo sapiens, UniProt P41161 1-510); conditions: protein: recombinant; tags: N-terminal GST; dsDNA, one strand shown
Procedure, shortened: as §1

HSF1 = HSF1 (Homo sapiens, UniProt Q00613 1-529); conditions: protein: recombinant; tags: N-terminal GST; chain copies: 3; dsDNA, one strand shown
Procedure, shortened: as §1

SPIC = molecular target: T2, SPIC (Homo sapiens, UniProt Q8N5J4 1-248); conditions: protein: recombinant; tags: N-terminal GST; dsDNA, one strand shown
T2 sequence: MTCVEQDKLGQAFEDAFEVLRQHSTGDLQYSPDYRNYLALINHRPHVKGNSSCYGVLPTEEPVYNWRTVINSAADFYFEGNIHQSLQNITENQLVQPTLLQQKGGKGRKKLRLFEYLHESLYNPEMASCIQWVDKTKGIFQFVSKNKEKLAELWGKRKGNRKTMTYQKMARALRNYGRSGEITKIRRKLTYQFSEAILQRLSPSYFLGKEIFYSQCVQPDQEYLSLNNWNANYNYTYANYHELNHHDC
Procedure, shortened: as §1

ELF4 = ELF4 (Homo sapiens, UniProt Q99607 1-663); conditions: protein: recombinant; tags: N-terminal GST; dsDNA, one strand shown
Procedure, shortened: as §1

ELK4 = molecular target: T3, ELK4 (Homo sapiens, UniProt P28324-2 1-405); conditions: protein: recombinant; tags: N-terminal GST; dsDNA, one strand shown
T3 sequence: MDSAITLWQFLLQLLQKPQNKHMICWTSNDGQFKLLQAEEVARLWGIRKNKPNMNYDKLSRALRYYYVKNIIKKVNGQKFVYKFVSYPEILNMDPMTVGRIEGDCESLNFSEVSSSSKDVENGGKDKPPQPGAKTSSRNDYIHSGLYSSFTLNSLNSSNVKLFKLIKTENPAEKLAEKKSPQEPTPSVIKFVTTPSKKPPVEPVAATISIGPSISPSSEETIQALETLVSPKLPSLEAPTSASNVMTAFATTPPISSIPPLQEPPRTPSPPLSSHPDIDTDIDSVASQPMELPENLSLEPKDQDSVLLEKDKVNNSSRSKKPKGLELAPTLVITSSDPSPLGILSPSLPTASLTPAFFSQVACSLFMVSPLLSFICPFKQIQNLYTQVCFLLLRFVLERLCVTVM
Procedure, shortened: as §1

ETV2 = molecular target: T4, ETV2 (Homo sapiens, UniProt O00321 1-342); conditions: protein: recombinant; tags: N-terminal GST; dsDNA, one strand shown
T4 sequence: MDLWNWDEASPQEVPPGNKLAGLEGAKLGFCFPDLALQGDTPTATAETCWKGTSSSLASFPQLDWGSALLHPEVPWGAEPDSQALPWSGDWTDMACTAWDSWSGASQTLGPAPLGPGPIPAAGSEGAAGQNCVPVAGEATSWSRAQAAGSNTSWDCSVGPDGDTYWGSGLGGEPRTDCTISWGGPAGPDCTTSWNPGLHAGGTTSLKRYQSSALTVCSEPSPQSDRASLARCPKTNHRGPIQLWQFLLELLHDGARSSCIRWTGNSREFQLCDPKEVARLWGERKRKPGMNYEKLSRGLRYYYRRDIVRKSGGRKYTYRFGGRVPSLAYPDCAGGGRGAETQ
Procedure, shortened: as §1

ELF3 = molecular target: T5, ELF3 (Homo sapiens, UniProt P78545 1-371); conditions: protein: recombinant; tags: N-terminal GST; dsDNA, one strand shown
T5 sequence: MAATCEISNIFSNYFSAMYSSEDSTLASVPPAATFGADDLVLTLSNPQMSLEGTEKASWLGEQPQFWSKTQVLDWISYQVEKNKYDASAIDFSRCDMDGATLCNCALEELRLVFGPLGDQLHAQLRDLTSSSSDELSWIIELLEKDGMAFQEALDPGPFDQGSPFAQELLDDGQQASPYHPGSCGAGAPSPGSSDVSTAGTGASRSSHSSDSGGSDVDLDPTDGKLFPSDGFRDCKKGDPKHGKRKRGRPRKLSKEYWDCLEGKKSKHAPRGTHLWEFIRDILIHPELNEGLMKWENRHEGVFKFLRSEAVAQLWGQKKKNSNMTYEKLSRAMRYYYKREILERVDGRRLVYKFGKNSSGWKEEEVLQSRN
Procedure, shortened: as §1

CRX = CRX (Homo sapiens, UniProt O43186 1-299); conditions: protein: recombinant; tags: N-terminal GST; dsDNA, one strand shown
Procedure, shortened: as §1

ETV1 = ETV1 (Homo sapiens, UniProt P50549 1-477); conditions: protein: recombinant; tags: N-terminal GST; dsDNA, one strand shown
Procedure, shortened: as §1

ERF = molecular target: T6, ERF (Homo sapiens, UniProt P50548 1-548); conditions: protein: recombinant; tags: N-terminal GST; dsDNA, one strand shown
T6 sequence: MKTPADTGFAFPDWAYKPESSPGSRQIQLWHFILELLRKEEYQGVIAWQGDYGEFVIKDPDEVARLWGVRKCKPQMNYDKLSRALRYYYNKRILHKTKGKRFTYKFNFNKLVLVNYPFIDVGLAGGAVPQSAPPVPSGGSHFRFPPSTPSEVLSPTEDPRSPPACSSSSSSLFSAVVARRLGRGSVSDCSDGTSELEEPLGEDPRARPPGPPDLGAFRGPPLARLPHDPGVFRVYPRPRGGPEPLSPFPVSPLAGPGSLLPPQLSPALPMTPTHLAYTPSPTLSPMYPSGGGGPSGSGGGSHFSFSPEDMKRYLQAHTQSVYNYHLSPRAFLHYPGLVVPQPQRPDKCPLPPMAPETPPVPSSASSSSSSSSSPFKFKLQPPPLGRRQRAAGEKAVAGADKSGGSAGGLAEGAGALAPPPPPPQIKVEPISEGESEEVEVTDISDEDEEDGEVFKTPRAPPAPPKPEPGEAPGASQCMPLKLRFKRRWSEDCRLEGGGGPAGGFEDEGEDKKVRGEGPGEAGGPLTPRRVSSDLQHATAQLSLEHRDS
Procedure, shortened: as §1

ETV3L = molecular target: T7, ETV3L (Homo sapiens, UniProt Q6ZN32 1-361); conditions: protein: recombinant; tags: N-terminal GST; dsDNA, one strand shown
T7 sequence: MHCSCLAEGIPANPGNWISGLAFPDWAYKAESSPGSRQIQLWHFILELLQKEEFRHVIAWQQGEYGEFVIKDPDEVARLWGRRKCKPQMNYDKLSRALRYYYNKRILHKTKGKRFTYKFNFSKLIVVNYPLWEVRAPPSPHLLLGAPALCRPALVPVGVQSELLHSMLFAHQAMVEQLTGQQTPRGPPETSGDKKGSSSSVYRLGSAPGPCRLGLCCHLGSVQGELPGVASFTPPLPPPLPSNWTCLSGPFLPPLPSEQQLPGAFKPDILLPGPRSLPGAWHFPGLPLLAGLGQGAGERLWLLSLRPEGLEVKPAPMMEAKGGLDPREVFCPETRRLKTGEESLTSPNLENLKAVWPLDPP
Procedure, shortened: as §1

ETS2 = molecular target: T8, ETS2 (Homo sapiens, UniProt P15036 1-469); conditions: protein: recombinant; tags: N-terminal GST; dsDNA, one strand shown
T8 sequence: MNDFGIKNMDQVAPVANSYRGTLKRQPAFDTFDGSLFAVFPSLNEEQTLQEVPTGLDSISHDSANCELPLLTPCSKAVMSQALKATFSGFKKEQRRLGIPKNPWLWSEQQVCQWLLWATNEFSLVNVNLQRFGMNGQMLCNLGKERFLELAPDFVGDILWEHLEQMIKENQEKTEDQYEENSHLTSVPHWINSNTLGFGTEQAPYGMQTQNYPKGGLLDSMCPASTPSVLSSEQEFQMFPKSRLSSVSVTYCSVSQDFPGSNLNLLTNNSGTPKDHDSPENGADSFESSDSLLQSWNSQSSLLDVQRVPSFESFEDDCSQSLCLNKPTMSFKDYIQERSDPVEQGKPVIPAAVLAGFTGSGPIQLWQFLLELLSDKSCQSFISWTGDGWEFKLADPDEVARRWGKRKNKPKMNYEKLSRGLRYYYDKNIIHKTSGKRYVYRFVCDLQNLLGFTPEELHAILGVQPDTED
Procedure, shortened: as §1

SPDEF = molecular target: T9, SPDEF (Homo sapiens, UniProt O95238 1-335); conditions: protein: recombinant; tags: N-terminal GST; dsDNA, one strand shown
T9 sequence: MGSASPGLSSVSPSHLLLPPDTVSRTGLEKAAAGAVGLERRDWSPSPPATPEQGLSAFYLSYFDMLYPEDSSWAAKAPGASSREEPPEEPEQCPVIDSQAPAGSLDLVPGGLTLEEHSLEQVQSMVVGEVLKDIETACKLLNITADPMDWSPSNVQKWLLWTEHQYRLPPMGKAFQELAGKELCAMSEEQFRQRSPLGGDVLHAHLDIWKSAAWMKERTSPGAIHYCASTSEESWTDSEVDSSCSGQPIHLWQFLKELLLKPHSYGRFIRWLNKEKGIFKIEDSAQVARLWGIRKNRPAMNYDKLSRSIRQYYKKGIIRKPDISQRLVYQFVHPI
Procedure, shortened: as §1

ETV7 = molecular target: T10, ETV7 (Homo sapiens, UniProt Q9Y603 1-341); conditions: protein: recombinant; tags: N-terminal GST; dsDNA, one strand shown
T10 sequence: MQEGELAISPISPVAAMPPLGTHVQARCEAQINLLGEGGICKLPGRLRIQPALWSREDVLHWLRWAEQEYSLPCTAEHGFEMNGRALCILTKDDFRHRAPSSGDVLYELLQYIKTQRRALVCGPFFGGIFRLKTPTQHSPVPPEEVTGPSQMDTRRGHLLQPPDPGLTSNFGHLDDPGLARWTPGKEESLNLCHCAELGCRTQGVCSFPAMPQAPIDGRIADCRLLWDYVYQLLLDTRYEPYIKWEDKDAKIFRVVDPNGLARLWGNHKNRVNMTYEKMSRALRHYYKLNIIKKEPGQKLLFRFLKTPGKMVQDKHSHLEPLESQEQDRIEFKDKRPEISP
Procedure, shortened: as §1

ELF5 = molecular target: T11, ELF5 (Homo sapiens, UniProt Q9UKW6-2 1-255); conditions: protein: recombinant; tags: N-terminal GST; dsDNA, one strand shown
T11 sequence: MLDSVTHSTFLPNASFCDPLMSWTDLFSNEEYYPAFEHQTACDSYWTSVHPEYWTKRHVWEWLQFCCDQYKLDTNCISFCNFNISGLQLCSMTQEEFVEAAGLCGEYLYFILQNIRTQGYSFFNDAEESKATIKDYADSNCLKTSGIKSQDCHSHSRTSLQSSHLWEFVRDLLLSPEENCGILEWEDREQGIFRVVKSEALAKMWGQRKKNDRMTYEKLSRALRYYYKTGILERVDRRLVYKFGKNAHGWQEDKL
Procedure, shortened: as §1

ETV3 = molecular target: T12, ETV3 (Homo sapiens, UniProt P41162-2 1-143); conditions: protein: recombinant; tags: N-terminal GST; dsDNA, one strand shown
T12 sequence: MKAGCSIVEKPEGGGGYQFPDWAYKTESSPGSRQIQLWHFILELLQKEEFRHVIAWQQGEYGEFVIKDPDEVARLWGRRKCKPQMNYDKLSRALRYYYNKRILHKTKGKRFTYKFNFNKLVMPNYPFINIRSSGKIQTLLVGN
Procedure, shortened: as §1

ETV6 = ETV6 (Homo sapiens, UniProt P41212 1-452); conditions: protein: recombinant; tags: N-terminal GST; dsDNA, one strand shown
Procedure, shortened: as §1

Sequence of ETV1 (P50549 whole entry): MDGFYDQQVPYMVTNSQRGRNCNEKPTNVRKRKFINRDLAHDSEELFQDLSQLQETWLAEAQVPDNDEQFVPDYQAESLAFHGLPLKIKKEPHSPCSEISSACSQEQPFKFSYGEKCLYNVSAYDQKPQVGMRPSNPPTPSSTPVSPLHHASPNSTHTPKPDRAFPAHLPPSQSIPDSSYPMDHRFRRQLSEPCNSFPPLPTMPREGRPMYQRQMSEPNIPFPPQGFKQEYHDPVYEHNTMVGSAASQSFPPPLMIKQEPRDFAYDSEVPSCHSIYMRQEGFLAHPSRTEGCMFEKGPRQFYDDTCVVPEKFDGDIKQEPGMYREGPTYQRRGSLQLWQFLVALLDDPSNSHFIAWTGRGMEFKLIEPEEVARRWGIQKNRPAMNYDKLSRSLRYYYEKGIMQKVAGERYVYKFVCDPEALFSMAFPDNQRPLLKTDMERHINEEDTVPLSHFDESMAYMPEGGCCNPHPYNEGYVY
Sequence of ELF4 (Q99607 whole entry): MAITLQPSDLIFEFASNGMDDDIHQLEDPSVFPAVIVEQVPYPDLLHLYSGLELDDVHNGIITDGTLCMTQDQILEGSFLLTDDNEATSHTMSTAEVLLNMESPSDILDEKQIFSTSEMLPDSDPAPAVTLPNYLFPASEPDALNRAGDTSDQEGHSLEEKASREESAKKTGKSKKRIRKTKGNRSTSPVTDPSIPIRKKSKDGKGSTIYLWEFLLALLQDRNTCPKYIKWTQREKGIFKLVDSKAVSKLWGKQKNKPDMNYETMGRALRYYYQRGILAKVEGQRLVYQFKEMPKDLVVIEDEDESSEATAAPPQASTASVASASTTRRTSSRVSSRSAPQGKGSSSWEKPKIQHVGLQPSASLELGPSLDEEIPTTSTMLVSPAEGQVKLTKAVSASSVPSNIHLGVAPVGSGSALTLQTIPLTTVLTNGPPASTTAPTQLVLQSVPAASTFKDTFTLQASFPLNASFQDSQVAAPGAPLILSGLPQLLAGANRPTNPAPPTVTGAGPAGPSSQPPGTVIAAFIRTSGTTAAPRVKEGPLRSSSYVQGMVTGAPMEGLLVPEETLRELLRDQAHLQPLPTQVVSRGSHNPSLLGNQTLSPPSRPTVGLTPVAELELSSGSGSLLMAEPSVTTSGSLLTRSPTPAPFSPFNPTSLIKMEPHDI
Sequence of HSF1 (Q00613 whole entry): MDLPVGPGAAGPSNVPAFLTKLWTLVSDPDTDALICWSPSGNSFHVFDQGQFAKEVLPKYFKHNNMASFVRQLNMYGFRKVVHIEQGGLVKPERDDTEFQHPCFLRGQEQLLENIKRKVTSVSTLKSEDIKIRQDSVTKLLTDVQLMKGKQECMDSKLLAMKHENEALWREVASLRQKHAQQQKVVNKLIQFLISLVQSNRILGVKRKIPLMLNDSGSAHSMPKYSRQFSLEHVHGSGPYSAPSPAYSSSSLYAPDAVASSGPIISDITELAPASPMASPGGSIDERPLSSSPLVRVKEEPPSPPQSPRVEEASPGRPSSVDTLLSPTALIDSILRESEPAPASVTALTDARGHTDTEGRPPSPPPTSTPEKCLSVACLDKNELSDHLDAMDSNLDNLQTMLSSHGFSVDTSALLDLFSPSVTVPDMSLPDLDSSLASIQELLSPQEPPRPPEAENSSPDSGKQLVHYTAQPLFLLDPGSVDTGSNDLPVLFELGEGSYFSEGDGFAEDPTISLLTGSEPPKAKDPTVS
Sequence of ETV5 (P41161 whole entry): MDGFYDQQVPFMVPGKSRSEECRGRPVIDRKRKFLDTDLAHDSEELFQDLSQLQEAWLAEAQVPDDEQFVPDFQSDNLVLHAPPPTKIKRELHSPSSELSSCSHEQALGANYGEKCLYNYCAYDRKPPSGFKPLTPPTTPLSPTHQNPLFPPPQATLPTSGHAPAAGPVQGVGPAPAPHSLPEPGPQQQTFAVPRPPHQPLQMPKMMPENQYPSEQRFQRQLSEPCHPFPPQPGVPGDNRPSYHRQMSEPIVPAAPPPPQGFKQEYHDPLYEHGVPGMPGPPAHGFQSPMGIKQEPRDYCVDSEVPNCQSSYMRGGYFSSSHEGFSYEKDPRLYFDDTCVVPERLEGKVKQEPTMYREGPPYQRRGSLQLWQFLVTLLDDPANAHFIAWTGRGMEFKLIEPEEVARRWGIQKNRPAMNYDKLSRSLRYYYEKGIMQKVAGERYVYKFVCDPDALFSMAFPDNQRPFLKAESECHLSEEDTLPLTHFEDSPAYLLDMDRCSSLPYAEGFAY
Sequence of CRX (O43186 whole entry): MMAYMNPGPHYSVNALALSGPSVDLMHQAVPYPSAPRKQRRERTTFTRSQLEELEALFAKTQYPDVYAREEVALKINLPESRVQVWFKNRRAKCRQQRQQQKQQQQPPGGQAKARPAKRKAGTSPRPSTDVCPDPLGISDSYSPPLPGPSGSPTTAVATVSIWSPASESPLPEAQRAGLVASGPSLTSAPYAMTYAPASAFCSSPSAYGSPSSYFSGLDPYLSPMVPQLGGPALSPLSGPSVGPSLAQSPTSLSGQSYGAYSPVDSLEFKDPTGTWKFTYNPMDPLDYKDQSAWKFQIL
Sequence of ETV6 (P41212 whole entry): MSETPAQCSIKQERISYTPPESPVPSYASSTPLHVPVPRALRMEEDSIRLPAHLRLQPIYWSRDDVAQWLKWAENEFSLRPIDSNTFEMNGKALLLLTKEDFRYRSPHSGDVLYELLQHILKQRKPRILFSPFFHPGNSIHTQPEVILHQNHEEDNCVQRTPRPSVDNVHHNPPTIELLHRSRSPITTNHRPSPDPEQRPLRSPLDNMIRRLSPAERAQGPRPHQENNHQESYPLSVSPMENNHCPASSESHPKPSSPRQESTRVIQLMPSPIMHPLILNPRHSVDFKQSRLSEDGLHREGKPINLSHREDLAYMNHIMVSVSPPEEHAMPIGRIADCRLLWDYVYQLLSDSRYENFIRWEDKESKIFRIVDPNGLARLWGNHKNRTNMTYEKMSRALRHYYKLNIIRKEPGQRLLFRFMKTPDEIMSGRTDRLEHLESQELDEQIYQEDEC

Sequence: GAATCC
- binding signal (FEV): 1.13 fold enrichment (6-mer frequency, TF over GST control)
- binding signal (ETV5): 1.17 fold enrichment (6-mer frequency, TF over GST control)
- binding signal (HSF1): 1.21 fold enrichment (6-mer frequency, TF over GST control)
- binding signal (SPIC): 1.1 fold enrichment (6-mer frequency, TF over GST control)
- binding signal (ELF4): 1.12 fold enrichment (6-mer frequency, TF over GST control)
- binding signal (ELK4): 1.19 fold enrichment (6-mer frequency, TF over GST control)
- binding signal (ETV2): 1.09 fold enrichment (6-mer frequency, TF over GST control)
- binding signal (ELF3): 1.02 fold enrichment (6-mer frequency, TF over GST control)
- binding signal (CRX): 1.19 fold enrichment (6-mer frequency, TF over GST control)
- binding signal (ETV1): 1.13 fold enrichment (6-mer frequency, TF over GST control)
- binding signal (ERF): 1.12 fold enrichment (6-mer frequency, TF over GST control)
- binding signal (ETV3L): 1.11 fold enrichment (6-mer frequency, TF over GST control)
- binding signal (ETS2): 1.13 fold enrichment (6-mer frequency, TF over GST control)
- binding signal (SPDEF): 1.54 fold enrichment (6-mer frequency, TF over GST control)
- binding signal (ETV7): 1.18 fold enrichment (6-mer frequency, TF over GST control)
- binding signal (ELF5): 1.03 fold enrichment (6-mer frequency, TF over GST control)
- binding signal (ETV3): 1.14 fold enrichment (6-mer frequency, TF over GST control)
- binding signal (ETV6): 1.08 fold enrichment (6-mer frequency, TF over GST control)
